The campaign covered roughly 120,000 compounds. About 55 (0.05%) were called active. No stated cut-off is given here; in the data, active means inhibition above about 25% (passing the limit was not always enough); inactive means the rest. Only a selection was taken, and actives are over-represented in it overall.
What follows are molecules tested on replicative DNA helicase (DnaC/DnaB), Staphylococcus aureus (assay: inhibitors of S. aureus replicative helicase, primary screen, biochemical, fluorescence unwinding readout (AID 485395;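 further: 0% = mean of negative control wells and 100% = mean of positive control wells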)). Conditions: purified S. aureus helicase, fluorescence unwinding assay; stronger effect = higher value; concentration not given here.

inhibition, inactive:
CCOc1ccc(CCNC(=O)Nc2ccc(C)c(C)c2)cc1OCC -3%, Cc1[nH]c2ccccc2c1SCCNC(=O)C(C)C -17%, CC1(C)CC(NS(C)(=O)=O)CC(C)(C)N1O 20%, CC1(C)CCCC2=C1CC1C(=O)N(CCC[N+](C)(C)C)C(=O)C1C2 (stereo not given) 6%, CC(C)C(NC(=O)c1ccco1)C(=O)N1CCC(Cc2ccccc2)CC1 (stereo not given) -7%, COc1ccc(C)cc1NC(=O)CSC1CCCC1 -1%, O=C(Cc1c(F)cccc1Cl)OCc1ncc(-c2ccccc2)o1 -4%, CCOc1ccc(-n2c(CSc3nc(C)cc(C)n3)nnc2SC)cc1 27%, CCC(Sc1nnc(-c2cc3occc3n2C)n1-c1ccccc1C)C(=O)Nc1ccc(C)cc1 (stereo not given) 10%, Cn1c(-c2ccco2)nn(C2CC(=O)C3OCC2O3)c1=S (stereo not given) -1%, N#CCCn1cc(/C=c2\sc3nc4ccccc4n3c2=O)c(-c2ccc(F)cc2)n1 4%, Cc1cc(C(=O)N2CCC(C)CC2)c(C)n1-c1ccc(F)cc1 23%, CCc1ccc(C(=O)C(C)Sc2nnc(-c3ccccc3)o2)cc1 (stereo not given) -5%, NC(=O)CN1CCN(Cc2cccc3ccccc23)CC1 3%, COc1ccc(Br)cc1CN(C)C(C)C(=O)N1CC(C)OC(C)C1 (stereo not given) -12%, NCC1CCN(Cc2ccccc2Cl)CC1 -10%, Cc1cc(C)cc(NC(=O)N2CCC3(CC2)OCCO3)c1 24%, O=C(COC(=O)c1ccc(N2CCCC2=O)cc1)c1ccc(OC(F)F)cc1 -5%, O=S1(=O)CCC(n2nnnc2-c2ccc(Cl)cc2)C1 (stereo not given) 13%, COc1ccc(-c2cc3c(n2Cc2ccc(F)cc2)CC(C)(C)CC3=O)cc1 -11%, Cc1noc(C)c1COC(=O)c1cccc(S(=O)(=O)N(C)C2CCCCC2)c1 -11%, Nc1c(NCC(c2ccco2)N2CCCCC2)c(=O)[nH]c(=O)n1Cc1ccccc1 (stereo not given) 9%, Nc1nc(N)nc(SCC(=O)N2N=C(c3ccc4ccccc4c3)CC2c2ccccc2)n1 (stereo not given) -3%, Cc1nn(CC(=O)NCCc2ccccc2)c(=O)c2cc3occc3n12 8%, Cc1nc(-c2ccccc2)sc1C(=O)NCC1CCCO1 (stereo not given) -20%, C=C(C)CNC(=S)NN -24%, CCCCNC(=O)Cn1c(-c2ccc(C)cc2)noc1=O 10%, Cc1[nH]n(-c2ccccc2)c(=O)c1CCC#N -6%, CCOc1ccc2nc(NC(=O)c3ccccc3OC)sc2c1 -8%, Cc1nc(SCC(=O)N2CCCC2)c2c(=O)n(C)c(=O)n(C)c2n1 0%, Clc1cccc2c(N3CCN(Cc4ccccc4)CC3)cnnc12 17%, Cc1occc1-c1nnc(SCc2ccc(C(C)(C)C)cc2)n1N -3%, CCN(CC)C(=O)c1ccc(CS(=O)c2cccc(Cl)c2)o1 (stereo not given) 24%, COC(=O)c1sc(NC(=O)Cn2cnc3sccc3c2=O)c(C(=O)OC)c1C -7%, COC(=O)c1c(Cn2cc(Br)ccc2=O)nc2ccccc2c1C 0%, CCOC(=O)c1c(Cc2cccc(C)c2)c[nH]c1-c1ccccc1 9%, O=C1CCC(C(=O)NN2C(=O)c3cccc4cccc(c34)C2=O)=NN1 10%, CCOC(=O)c1c2c(n(-c3ccccc3)c1N)OC(=N)C(C#N)C2c1ccc(Br)cc1 (stereo not given) -19%, COc1ccc(C(CC(=O)O)NS(=O)(=O)c2ccccc2F)cc1OC (stereo not given) -3%, COc1ccc(/C=C2\Oc3ccccc3N(CC(=O)N3CCOCC3)C2=O)cc1 5%, O=S1(=O)CC=C(S(=O)(=O)c2ccccc2)C1 2%, Cc1c(/C=N/NC(N)=S)c2ccccc2n1C -2%, CC(C)CCSc1nc2ccccc2n1CN1CCN(S(=O)(=O)c2ccc(Cl)cc2)CC1 3%, COCCN1Cc2cccc(C(=O)NCc3ccco3)c2C1=O -9%, CCNC(=O)C1CCN(c2ncnc3c2nc2n3CCCCC2)CC1 -22%, Cc1c(/C=C(\C#N)C(=O)O)cc(C#N)n1C -11%, Cc1nc(Nc2nc3ccccc3o2)ncc1C(=O)Nc1ccccc1 24%, NNC(=O)CCCc1nc2ccccc2s1 4%, NNC(=O)CNC(=O)c1cccc2ccccc12 17%, N#Cc1cccc(OCC(=O)NCC(F)(F)F)c1 12%, CCN(CC)c1nc(-c2ccccc2O)nc2ccccc12 -3%, Cc1cc(NC(=O)COC(=O)C2=COCCO2)n(-c2ccccc2)n1 4%, CC(=O)Nc1ncc(Cc2ccc(C)cc2)s1 7%, CCOC(=O)c1cnc2c(C)cc(C)cc2c1NCCN(C)C 13%, CCc1cccc2c(C3=Nn4cnnc4SC3c3ccccc3)c[nH]c12 (stereo not given) 16%, CN1C2=C(C(=O)CCC2)C(c2ccc(O)c(Cl)c2)C2=C1CCCC2=O 10%, CCn1c(CNC(=O)c2ccncc2)cc2ccccc21 7%, CCOCc1c[nH]c(=O)[nH]c1=O 4%, Cc1nn(Cc2ccc(Cl)cc2)c(C)c1NC(=O)COCc1cc(-c2cccs2)on1 -15%, c1csc(-c2csc(Cc3nc(-c4cccs4)cs3)n2)c1 36%, COC(=O)N/N=C(\C)c1ccc2c(c1)Nc1ccccc1S2 8%, CC(C)Cn1c(SCC(=O)Nc2ccccc2)nc2ccccc21 14%, O=C(O)c1cccc(S(=O)(=O)NCC(F)(F)F)c1 18%, COc1ccc(Cc2nn3c(C(C)(C)C)nnc3s2)cc1OC -4%, CC(C)N(C(=O)CSc1nnc2sc3ccccc3n12)C(C)C 7%, O=C(CN1CCC(c2nc(-c3ccncc3)n[nH]2)CC1)N1CCN(c2ccccc2F)CC1 -6%, COc1ccc(-n2nc(C(=O)NCC(=O)N3CCOCC3)c3ccccc3c2=O)cc1 -25%, CCSc1nnc(SCC(=O)c2ccc(OC)cc2OC)s1 -4%, COc1ccccc1/C=C1\SC(=O)N(c2ccccc2)C1=O -8%

inhibition, active:
CC1=Nc2nc(N3CC(C)OC(C)C3)c(C#N)c3c4c(nc(c23)N1)N(c1ccccc1)C(=O)C4 (stereo not given) 54%
